Reference: PubChem BioAssay (EPA / NIEHS)
Inconclusive results are not listed. The source made the active and inactive calls. Rule for the calls: active = hit-call score of the fitted dose curve at least 0.9, where 1 is the maximum; inconclusive = response in the unintended direction; inactive = score below 0.9.

What was measured:
[1] = target: Cellular tumor antigen p53 (Homo sapiens) (UniProt P04637); test: TOX21_p53_BLA_p2_ratio: Tox21 HCT-116 p53 Agonism Beta-lactamase Assay, Ratio, Phase 2 (AID 2283592)
Outline: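 DMSO-normalized, positive-direction endpoint derived from the 460 nm/530 nm FRET ratio in HCT116 p53 beta-lactamase reporter cells exposed 16 h at 37C and loaded with CCF4-AM for 2 h.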

[2] = target: Cellular tumor antigen p53 (Homo sapiens) (UniProt P04637); test: TOX21_p53_BLA_p3_ratio: Tox21 HCT-116 p53 Agonism Beta-lactamase Assay, Ratio, Phase 3 (AID 2283596)
Outline: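 Cells were seeded at 4000/well, rested 5 h at 37C, then dosed with DMSO compound solutions (217-fold dilution) for 16 h. CCF4-AM substrate was loaded for 2 h at room temperature, and the 460/530 nm emission ratio was fitted for gain of signal versus DMSO.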

[3] = target: Cellular tumor antigen p53 (Homo sapiens) (UniProt P04637); test: TOX21_p53_BLA_p5_ratio: Tox21 HCT-116 p53 Agonism Beta-lactamase Assay, Ratio, Phase 5 (AID 2283599)
Outline: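 HCT-116 cells carrying a p53-inducible beta-lactamase reporter were seeded at 4000 cells/well and dosed after 5 h with compound in DMSO (217-fold dilution). After 16 h at 37C, CCF4-AM substrate was added for 2 h, and the 460/530 nm emission ratio was scored as gain-of-signal versus DMSO.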

[4] = target: Cellular tumor antigen p53 (Homo sapiens) (UniProt P04637); test: TOX21_p53_BLA_p4_ratio: Tox21 HCT-116 p53 Agonism Beta-lactamase Assay, Ratio, Phase 4 (AID 2283601)
Outline: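 HCT116 cells carrying an inducible beta-lactamase reporter were plated at 4000 cells/well, rested 5 h, then exposed to compounds in DMSO (217-fold dilution) for 16 h at 37C. CCF4-AM substrate was loaded 2 h at room temperature; 460/530 nm emission ratio scored gain-of-signal versus DMSO.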

[5] = TOX21_p53_BLA_p5_viability: Viability Assessment in the Tox21 HCT-116 p53 Agonism Beta-lactamase Assay, Phase 5 (AID 2283600)
Outline: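 Here cell health was gauged by ATP levels in wells holding 4000 cells, each treated 16 h with DMSO-delivered compounds at 217-fold dilution; reduced luminescence marked toxicity.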

Measured: AC50

Cellular tumor antigen p53 (Homo sapiens), sequence (P04637 whole entry, looked up): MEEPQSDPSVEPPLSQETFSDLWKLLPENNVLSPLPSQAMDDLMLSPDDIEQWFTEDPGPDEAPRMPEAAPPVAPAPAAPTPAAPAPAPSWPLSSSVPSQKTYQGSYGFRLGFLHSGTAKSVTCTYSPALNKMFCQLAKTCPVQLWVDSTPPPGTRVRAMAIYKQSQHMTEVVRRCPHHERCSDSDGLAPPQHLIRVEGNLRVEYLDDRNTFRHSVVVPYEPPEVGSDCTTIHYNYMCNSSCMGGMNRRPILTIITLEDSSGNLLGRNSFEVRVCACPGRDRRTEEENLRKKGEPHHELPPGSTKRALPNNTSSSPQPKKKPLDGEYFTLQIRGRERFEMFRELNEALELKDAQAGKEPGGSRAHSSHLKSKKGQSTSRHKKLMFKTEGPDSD

Nc1c2c(nc3ccccc13)CCCC2O (configuration not stated)
not listed: [5]
inactive: all other assays above

COc1cc(C(=S)N2CCOCC2)ccc1O
inactive: all assays above

CNCC(=O)N[C@@H](CCCN=C(N)N)C(=O)N[C@H](C(=O)N[C@@H](Cc1ccc(O)cc1)C(=O)N[C@H](C(=O)N[C@@H](Cc1cnc[nH]1)C(=O)N1CCC[C@H]1C(=O)N[C@@H](C)C(=O)O)C(C)C)C(C)C
not listed: [5]
inactive: all other assays above

CC(CN1c2ccccc2Sc2cccnc21)N(C)C (configuration not stated)
not listed: [5]
inactive: all other assays above

CCOCC(O)COc1ccc(NC(=O)CC[S+](C)C)cc1 (configuration not stated)
not listed: [5]
inactive: all other assays above

NC1CCN(c2nc3c(cc2F)c(=O)c(C(=O)O)cn3-c2ccc(F)cc2F)C1 (configuration not stated)
not listed: [5]
inactive: all other assays above

CCCC(C)C
inactive: all assays above

C=CC(=O)OCC1CCCO1 (configuration not stated)
not listed: [5]
inactive: all other assays above

NS(=O)(=O)c1cc2c(cc1Cl)NC(C(Cl)Cl)NS2(=O)=O (configuration not stated)
inactive: all assays above

C[C@@](Cc1ccc(O)c(O)c1)(NN)C(=O)O
inactive: all assays above

CC(C)OC(=O)CCC(=O)OC(C)C
inactive: all assays above

CCC=O
not listed: [5]
inactive: all other assays above

CCOc1cc(NC(C)=O)ccc1C(=O)OC
inactive: all assays above

O=C(O)COc1ccccc1/C=N/NC(=O)c1ccncc1
inactive: all assays above

Cc1ncc(COP(=O)(O)O)c(CN)c1O
inactive: all assays above

NC(=O)OC[C@@H]1[C@H](NC(=O)/C(=N\OCC(=O)O)c2csc(N)n2)C(=O)N1S(=O)(=O)O
inactive: all assays above

CC[C@]1(O)C[C@H]2CN(CCc3c([nH]c4ccccc34)[C@@](C(=O)OC)(c3cc4c(cc3OC)N(C=O)[C@H]3[C@@](O)(C(=O)OC)[C@H](OC(C)=O)[C@]5(CC)C=CCN6CC[C@]43[C@@H]65)C2)C1
inactive: [5]
active: [1] 0.0112 µM | [2] 0.00209 µM | [3] 0.00486 µM | [4] 0.0184 µM

COc1ccc(-c2nc3ccc(C4=NNC(=O)CC4C)cc3[nH]2)cc1 (configuration not stated)
active: [1] 17.1 µM | [2] 21.5 µM | [3] 16.3 µM | [4] 15 µM
inactive: [5]

Cc1cc(=O)c(C(=O)N[C@@H](C(=O)N[C@@H]2C(=O)N3C(C(=O)O)=C(CSc4nnnn4C)CS[C@H]23)c2ccc(O)cc2)c[nH]1
inactive: all assays above

O=Cc1ccc(F)c(Br)c1
not listed: [5]
inactive: all other assays above

Cc1ccccc1OCC(O)CNCCOc1ccc(C(N)=O)cc1 (configuration not stated)
not listed: [5]
inactive: all other assays above

O=c1[nH]cnc2c1ncn2[C@@H]1O[C@H](CO)[C@@H](O)[C@H]1O
not listed: [5]
inactive: all other assays above

CCCCc1ccc2nc(NC(=O)OC)[nH]c2c1
active: [2] 0.0408 µM
inactive: [1] | [3] | [4]

CN1c2c(nc(N)[nH]c2=O)NCC1CNc1ccc(C(=O)NC(CCC(=O)O)C(=O)O)cc1 (configuration not stated)
inactive: all assays above

O=C(c1ccc(O)cc1)c1ccc(O)cc1
inactive: [1] | [2] | [3]
active: [4] 75.5 µM

CCOC(=O)c1ccc(I)cc1
not listed: [5]
inactive: all other assays above

CCCCCC(N)=O
inactive: all assays above

O=C1OC(=O)c2cccc3cccc1c23
not listed: [5]
inactive: all other assays above

NC1[C@H]2CN(c3nc4c(cc3F)c(=O)c(C(=O)O)cn4-c3ccc(F)cc3F)C[C@@H]12 (some centres not stated)
inactive: [3] | [4]
active: [1] 30.4 µM | [2] 27.3 µM

CN1CCN(c2c(F)cc3c(=O)c(C(=O)O)cn4c3c2SCC4)CC1
not listed: [5]
inactive: all other assays above

NC1=NCC2c3ccccc3Cc3ccccc3N12 (configuration not stated)
not listed: [5]
inactive: all other assays above

CC(C)NC[C@@H](O)COc1cccc2ccccc12
inactive: all assays above

CN1C[C@H]2c3ccccc3Oc3ccc(Cl)cc3[C@@H]2C1
inactive: [1] | [3] | [4]
active: [2] 43.8 µM
